# According to the supplement of paper PMC3545927:
# This is one part of the list. The true hit rate is not given.
# Target: furin, P09958
# Assay: furin cleavage Z-score vs untreated control; higher = more cleavage, active = 3.5 or more, inactive = 1 or less, 8 variable residues between constant flanks
# Procedure, shortened: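 Cleavage by purified furin was measured on 8-mer peptides fused to a cDNA oligonucleotide and held on magnetic beads by their N-terminus. Reactions (0.01 ml, 1:10 enzyme:substrate) ran 7.5, 15 or 30 min in 50 mM HEPES pH 7.5 with CaCl2 and NaCl. Released DNA was adapter-tagged by PCR and sequenced, with read counts giving abundance. Log counts versus furin-free reactions were lowess-adjusted and scaled by median absolute deviation to give the cleavage Z-score.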
# Chain of furin, P09958 (P09958 whole entry): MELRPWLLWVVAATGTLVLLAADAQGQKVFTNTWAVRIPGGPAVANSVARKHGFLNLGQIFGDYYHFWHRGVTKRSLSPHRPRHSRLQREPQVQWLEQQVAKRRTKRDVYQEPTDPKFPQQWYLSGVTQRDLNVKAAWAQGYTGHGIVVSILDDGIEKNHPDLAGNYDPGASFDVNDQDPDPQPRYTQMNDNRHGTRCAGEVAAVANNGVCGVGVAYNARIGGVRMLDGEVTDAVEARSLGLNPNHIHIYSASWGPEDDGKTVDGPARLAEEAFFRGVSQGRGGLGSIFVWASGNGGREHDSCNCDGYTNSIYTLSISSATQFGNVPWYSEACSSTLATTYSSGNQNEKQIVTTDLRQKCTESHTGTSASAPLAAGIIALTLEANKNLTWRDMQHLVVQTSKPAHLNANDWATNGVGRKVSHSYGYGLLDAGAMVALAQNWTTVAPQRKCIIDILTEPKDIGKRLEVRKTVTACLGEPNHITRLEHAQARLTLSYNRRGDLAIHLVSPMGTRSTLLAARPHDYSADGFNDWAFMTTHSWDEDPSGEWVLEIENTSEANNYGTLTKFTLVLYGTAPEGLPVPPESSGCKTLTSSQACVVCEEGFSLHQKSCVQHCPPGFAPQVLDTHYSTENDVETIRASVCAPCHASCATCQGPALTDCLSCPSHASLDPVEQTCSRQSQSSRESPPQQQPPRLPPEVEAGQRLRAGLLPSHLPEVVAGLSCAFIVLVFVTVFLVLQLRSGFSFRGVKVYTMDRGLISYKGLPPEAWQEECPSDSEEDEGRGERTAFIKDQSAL
Sequence,furin cleavage Z-score (7.5 min),furin cleavage Z-score (15 min),furin cleavage Z-score (30 min)
CAEVVTSTDVAGNASASA [HC2231],-0.548 (inactive),0.743 (inactive),-0.721 (inactive)
CAASSSASQLAGNASASA [HC1260],1.48,0.251 (inactive),0.48 (inactive)
CAVVFCSMSYAGNASASA [HC2027],1.89,0.607 (inactive),-0.194 (inactive)
CARVCRDLMDAGNASASA [FS-1800],4.33 (active),7.74 (active),7.6 (active)
CARVSKDVEDAGNASASA [FS-1803],0.222 (inactive),-0.204 (inactive),-0.557 (inactive)
CARSLRDLMEAGNASASA [FS-2308],0.906 (inactive),1.52,1.89
CAVVDCSMSYAGNASASA [HC2031],-1.66 (inactive),-0.65 (inactive),-0.452 (inactive)
CAGLSTLPGNAGNASASA [HC1049],0.578 (inactive),-0.00394 (inactive),0.293 (inactive)
CARQRRTVGQAGNASASA [FS-2367],6.93 (active),8.06 (active),7.82 (active)
CARQRKSVNAAGNASASA [FS-2363],1.57,3.81 (active),4.35 (active)
CARTMKSVNAAGNASASA [FS-2466],1.07,2.56,0.0466 (inactive)
CARQARAVPQAGNASASA [FS-2224],3.01,5.06 (active),5.46 (active)
CARQRKESETAGNASASA [FS-2172],-0.961 (inactive),-0.283 (inactive),-0.371 (inactive)
CARQRRCLPQAGNASASA [FS-2364],-0.0379 (inactive),0.942 (inactive),2.63
CARQRRQVWKAGNASASA [FS-3043],2.63,5.18 (active),6.07 (active)
CARQARFSSQAGNASASA [FS-1915],-1.25 (inactive),-0.103 (inactive),0.0874 (inactive)
CARQARHYHQAGNASASA [FS-2582],0.232 (inactive),1.85,2.09
CAIAYFSMVGAGNASASA [HC340],-0.888 (inactive),-0.599 (inactive),0.982 (inactive)
CAAELATRSFAGNASASA [HC1333],2.09,0.0816 (inactive),1.22
CAVVLTESTLAGNASASA [HC1327],0.79 (inactive),0.145 (inactive),0.957 (inactive)
CAFAQALPVWAGNASASA [HC1301],-1.52 (inactive),0.477 (inactive),-2.4 (inactive)
CAWRLLAPITAGNASASA [HC672],-1.21 (inactive),-0.661 (inactive),-0.636 (inactive)

Sequence,furin cleavage Z-score (7.5 min),furin cleavage Z-score (15 min),furin cleavage Z-score (30 min)
CARTKRTRRPAGNASASA [FS-2830],0.799 (inactive),1.15,0.99 (inactive)
CARTKRTPGPAGNASASA [FS-2527],5.68 (active),6.29 (active),6.29 (active)
CARTKRAQSPAGNASASA [FS-2824],6.65 (active),6.74 (active),5.31 (active)
CARTKRQIPHAGNASASA [FS-1870],7.68 (active),12 (active),8.92 (active)
CARTITTGSPAGNASASA [HC802],-0.428 (inactive),-0.048 (inactive),0.343 (inactive)
CARSVRLGGPAGNASASA [FS-1795],0.0283 (inactive),0.734 (inactive),-1.33 (inactive)
CARTKLKLTPAGNASASA [HC1636],-0.273 (inactive),-0.712 (inactive),0.0379 (inactive)
CAPLLREEVSAGNASASA [HC1230],0.0348 (inactive),-0.15 (inactive),-1.63 (inactive)
CATTPCSQSWAGNASASA [HC1902],-0.685 (inactive),-1.5 (inactive),-0.222 (inactive)
CATTGCSGSWAGNASASA [HC1876],-1.5 (inactive),-0.493 (inactive),0.42 (inactive)
CASPSGQKRSAGNASASA [FS-723],0.144 (inactive),0.828 (inactive),0.312 (inactive)
CAHFSRQKRSAGNASASA [FS-535],8.68 (active),10.7 (active),8.57 (active)
CAKDSRQKRSAGNASASA [FS-670],10.3 (active),10.5 (active),7.97 (active)
CAQPSRQKRSAGNASASA [FS-480],11.2 (active),11.3 (active),7.7 (active)
CAVVCCRMSYAGNASASA [HC110],0.397 (inactive),0.763 (inactive),0.409 (inactive)
CAVVCCSMSHAGNASASA [HC2095],-0.191 (inactive),0.171 (inactive),0.0466 (inactive)
CAARLVVLATAGNASASA [HC831],-1.24 (inactive),-1.13 (inactive),-0.8 (inactive)
CARHHRGRGGAGNASASA [FS-2022],-0.128 (inactive),0.955 (inactive),-0.479 (inactive)
CARHHRFPRAAGNASASA [FS-1063],12.2 (active),10.7 (active),8.91 (active)
CAMASRFPRAAGNASASA [FS-690],11.5 (active),11.7 (active),9.44 (active)
CAKSKKTPMGAGNASASA [HC1475],1.44,0.854 (inactive),-0.61 (inactive)
